Screens as filed in PubChem BioAssay.
Pf growth 96h = inhibits malaria parasite growth, 96 h | P. falciparum luciferase reporter growth, 96 h | Potency, µM (series often up to 28.7 µM), for inactives: at the highest dose activity change, negative = inhibition, most hits filed as inhibitors | 320,000 tested, 6.9% active; note: potency is the fitted concentration of half-maximal effect; % is set by controls: 0 for no effect and ±100 for the full control effect
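P. falciparum expressing integrated firefly luciferase, in erythrocytes at 2% hematocrit, 0.05% parasitemia, incubated with compounds 96 h at 37 C, 5% CO2. Growth inhibition read as loss of luminescence; two-generation exposure targets delayed-death apicoplast inhibitors.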
NS1 inh = blocks influenza NS1 protein function | Potency, µM (highest dose often 46.1 µM), inactives show top-dose activity, positive = more growth | 270,000 tested, 0.4% active; calls by dose curve; note: potency is the fitted concentration of half-maximal effect; actives are rising curves; nearly all actives have a fitted effect of over 50% in size
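S. cerevisiae expressing influenza A NS1, grown in glucose, washed, then diluted 1:100 into pH 6.0 -URA galactose medium with 23 nl compound. Growth recovery read as OD600; NS1-free strain serves as control.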
Sm TGR inh = inhibitors of Schistosoma mansoni thioredoxin glutathione reductase; Q962Y6; purified TGR, DTNB reduction, TNB absorbance 405 nm; Potency, µM (highest dose often 114 µM), without a hit: at the top dose activity change, negative = inhibition, hits mostly inhibitors; 360,000 tested, 3% active; AID 485364; note: potency is the fitted concentration of half-maximal effect; % is set by controls: 0 for no effect and ±100 for the full control effect; nearly all actives have a fitted effect of over 60% in size
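TGR 20 nM + NADPH 100 uM (dispensed conc.), cpd preinc 15 min RT; start with NADPH (500 uM addition) then DTNB (15 mM addition). Kinetic TNB absorbance, 405 nm filter. Four-parameter Hill fit across titration.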
Pf growth 48h = inhibits P. falciparum growth in the first generation, 48 h. Potency, µM (titrated, usually from 28.7 µM), for inactives: at the top dose activity change, negative = inhibition, usual class: inhibitors. 310,000 tested, 5.9% active. AID 504832. P. falciparum luciferase growth in erythrocytes, 48 h; note: potency is the fitted concentration of half-maximal effect; % is set by controls: 0 for no effect and ±100 for the full control effect
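Growth was read as firefly luciferase luminescence after a 48 h, 37 C, 5% CO2 exposure of compounds to reporter-bearing P. falciparum cultures (0.1% parasitemia, 2% hematocrit final) in Albumax-supplemented RPMI 1640.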
Shiga inhibitor = Shiga toxin inhibition; Vero cells, Shiga toxin protein synthesis inhibition reporter; inhibition, % at 38.7 µM; 290,000 tested, 9.2% active; AID 2315; in the data active = inhibition mostly above about 28%, no sharp cut-off; inactive = mostly below about 43%; note: 0% is about no effect
CHX counter = counter-screen hit for Shiga toxin inhibitors, cycloheximide; cell reporter, cycloheximide protein synthesis inhibition counterscreen; 300,000 tested, 12% active; max response, %; in the data active = max response mostly above about 13%, no sharp cut-off; inactive = mostly below about 14%; note: read at 38.3 µM for the half of the compounds with a filed dose; 0% is about no effect
Active calls of the source: *; i = inactive; ? = inconclusive; nt = no result shown; [ ] = dose if it differs, or a comment. Hits are enriched below; roughly 21% of the tested compounds scored in any of these assays. Unless noted, calls come from the whole dose curve; as a rule, active = well fitted curve in the direction sought with a large enough effect; inconclusive = small, poorly fitted or top-dose-only effect, or another doubt; inactive = no such curve, though single readings can be large; an effect the other way counts as inactive or inconclusive.

SMILES	Pf growth 96h	NS1 inh	Sm TGR inh	Pf growth 48h	Shiga inhibitor	CHX counter
CCn1c2ccccc2c2nnc(SCc3ccccc3)nc21	-51%	-77%	-6%	?	-4	-2
O=C(Nc1ccon1)Nc1ccccc1C(F)(F)F	-2%	-8%	-12%	-26%	19	14
CCC(=O)N(Cc1cc(=O)[nH]c2ccccc12)c1ccc(OC)cc1	-23%	4%	-12%	-9%	-11	3
Cc1ccc(S(=O)(=O)c2nnn(CC(=O)Nc3ccccc3C)c2N)cc1	nt	nt	-7%	nt	nt	nt
Cc1cc2c(cc1C)N(CC(=O)N1CCCC1)C(=O)CC(c1ccccc1)=N2	nt	-3%	1%	nt	56*	33*
Cc1cc(C(=O)NC2Cc3ccccc3C2)c(C)o1	276%	-39%	-29%	171%	66*	57*
COc1ccc(C(CCNCc2ccc(F)cc2)c2ccc(F)cc2)cc1 (stereo unspecified)	?	-18%	-6%	4.7µM*	-26	-8
O=S(=O)(c1ccc2c(c1)CCC2)N1CCNCC1	29%	nt	-1%	0%	nt	nt
O=C(Nc1ccc(Cl)cc1F)c1ccccc1Br	31%	-7%	-9%	263%	130*	63*
COc1ccc(CC(=O)n2[nH]c(=O)cc(C)c2=O)cc1OC	0%	1%	22µM*	?	-3	8
CCOc1ccc(N2CC(c3nc4ccccc4n3CCCOc3ccccc3)CC2=O)cc1 (stereo unspecified)	nt	nt	8%	nt	nt	nt
OCCN1CCN(c2cc(C(F)(F)F)nc3ccccc23)CC1	-3%	?	7%	12µM*	-4	-2
COc1ccc(-c2cccc(-c3cc(=O)oc4cc(OC)c(OC)c(OC)c34)c2)cc1	nt	nt	nt	nt	i	26
CCOc1ccc(C(=O)OCC(=O)NCc2ccco2)cc1OCC	-12%	-8%	45µM*	-7%	-13	-4
COC(=O)C1=C(c2ccc(C(C)=O)cc2)C[C@@H]2CC[C@H]1N2C(=O)NCc1ccc(C(F)(F)F)cc1	?	nt	4%	?	nt	nt
O=[N+]([O-])c1cccc(NC(=S)N2CCc3ccccc32)c1	?	-25%	-16%	9%	58*	32*
COc1ccccc1N1CCN(C(=O)C2CCN(S(=O)(=O)c3ccccc3)CC2)CC1	?	-8%	0%	?	-11	1
COC(=O)c1cnn2c3c(c(C)nc12)CCCC3	0.93µM*	4%	6%	37%	73*	59*
Cc1ccc(-c2cc(C(F)(F)F)n3nc(C(=O)NCC45CC6CC(CC(C6)C4)C5)cc3n2)cc1	nt	nt	1%	nt	nt	nt
C=C(C)CN(CC)C(=O)CN1C(=O)NC2(CCCc3ccccc32)C1=O (stereo unspecified)	17%	0%	-25%	-2%	-22	-4
Fc1ccc(COc2ccc(C(=S)N3CCCC3)cc2)cc1	?	-19%	19%	37%	59*	53*
CCCCNC(=S)NNC(=O)c1nn(C)c(C)c1Cl	63%	-3%	?	24%	74*	29*
COc1ccc(CC(C)NCCC(c2ccccc2)c2ccccc2)cc1 (stereo unspecified)	10µM*	-25%	-3%	?	-10	-2
CN(CC(=O)Nc1ccccc1C(F)(F)F)C(=O)CCc1nc2ccccc2c(=O)[nH]1	2%	nt	1%	0%	nt	nt
CC(C)c1ccc(C(=O)NNC(=O)C2CC=CCC2C(=O)O)cc1 (stereo unspecified)	33%	-6%	-2%	32%	64*	28*
SMILES	Pf growth 96h	NS1 inh	Sm TGR inh	Pf growth 48h	Shiga inhibitor	CHX counter
COc1cccc(NC(=O)Nc2ccccc2C(N)=O)c1	111%	nt	12%	9%	35	27*
CCC(C)/C(C)=N/NC(=O)c1cn(-c2ccccc2)nc1-c1ccccc1 (stereo unspecified)	-20%	?	3%	-10%	-12	-2
Cn1cnnc1SCC(=O)Nc1ccc(C#N)cc1	nt	nt	1%	nt	nt	nt
O=C(N/N=C/c1ccccn1)c1cc(-c2ccc(Br)s2)[nH]n1	22%	14%	1%	?	-7	-6
Cn1cc(CN2C[C@]3(C)C[C@H]2CC(C)(C)C3)c(-c2ccc3c(c2)OCCO3)n1	?	-5%	-33%	1%	20	2
CNc1ccccc1C(C)(C)c1cc(-c2cccc(OC)c2)no1	?	nt	-9%	?	6	4
O=C(Cc1cccs1)NNC(=O)C12CC3CC(CC(C3)C1)C2	-2%	nt	-5%	10µM*	34	-3
COCc1cc(C)nc(N/N=C/c2ccc(-c3ccc(Cl)cc3[N+](=O)[O-])o2)c1C#N	37%	nt	8.9µM*	-14%	-11	0
COc1cccc(CNc2ccc(F)c([N+](=O)[O-])c2)c1O	20%	nt	2%	9%	47*	30*
COc1ccc(NC(=O)c2cccc(OS(=O)(=O)N(C)C)c2)cc1	9%	-7%	nt	72%	105*	44*
COc1ccc(-n2ncc3c(NC(C)C)ncnc32)cc1	-4%	-7%	7%	75%	69	44*
Cn1c(=O)c(NCCc2ccccc2)c2c3c(cccc31)C(=O)c1ccccc1-2	9.3µM*	10%	-9%	nt	-12	-6
CC1CCCN(C(=O)C(=O)c2cn(CC(=O)N3CCCCCC3)c3ccccc23)C1 (stereo unspecified)	12µM*	24%	-11%	?	-1	1
Cc1cc(NC(=NC2CC2)c2ccccc2)n(-c2ccccc2)n1	?	nt	3%	?	-7	-4
Cc1ccc(CN(C(=O)COc2ccc(Cl)cc2Cl)C2CCS(=O)(=O)C2)o1 (stereo unspecified)	nt	nt	-8%	nt	nt	nt
CCCCc1cc(=O)oc2cc(C)cc(OCC(=O)Nc3cccnc3)c12	0.52µM*	-3%	-7%	0.47µM*	-5	-1
COc1ccc2nc(N3C(=O)CC(C(C)c4ccccc4)C3=O)sc2c1 (stereo unspecified)	3.7µM*	2%	4%	-7%	2	0
CC1=C(C(N)=O)C(c2ccc(Br)cc2)n2nc(CCCO)nc2N1 (stereo unspecified)	-23%	1%	2%	27%	-3	-1
COC(=O)C1=Nc2ccccc2/C1=C\c1c(O)n(-c2ccc(OC)cc2)c(=O)[nH]c1=O	49%	-40%	-21%	47%	-18	4
C#CCCOC(=O)N1C2=NC(C(=O)OC)=C(C(=O)OC)[C@@H]3N(CC=C)c4ccccc4[C@]23C[C@H]1C(=O)OC	?	-5%	-7%	?	-7	0
Cn1c(O)c(/C=C2\C=c3ccccc3=NC2=O)c(=O)n(C)c1=O	20%	4%	35µM*	12%	-2	-1
CCn1c2ccccc2c2cc(NC(=O)c3ccccc3[N+](=O)[O-])ccc21	16%	-1%	4%	0%	-9	-1
ClC1(Cl)CC1CSc1nc2ccccc2[nH]1 (stereo unspecified)	?	nt	7%	59%	61	42*
Cc1cc(NC(=O)Cn2nnc3sc4c(c3c2=O)CCCC4)no1	23%	-4%	-25%	1%	12	-2
COc1ccccc1NC(=O)c1nn(C)cc1Br	21%	-70%	-3%	0%	-13	13
O=C(Nc1ccc(N2CCOCC2)c(Cl)c1)c1ccc([N+](=O)[O-])o1	14%	-39%	nt	10µM*	17	19*
Cc1nn(C)c(C)c1S(=O)(=O)N1CCC(C(=O)Nc2ccc3c(c2)OCCO3)CC1	?	-10%	4%	nt	81*	30
O=CNn1cnc2c(oc3nc(-c4ccccc4)cc(-c4ccco4)c32)c1=O	40%	nt	40µM*	23%	-10	5
Cc1cc(C(F)(F)F)n(-c2nc(C(=O)Nc3cccnc3)cs2)n1	30%[5.75 µM]	0%	-11%	-3%	-7	-1
